# Laboratory results: PubChem BioAssay
# Results filed as inconclusive are left out. The source made the active and inactive calls.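 How the source made its calls, unless noted: active means viability at or below 10% of carrier control in both of two separate runs; inconclusive means viability at or below 10% in only one of the two runs; inactive means the rest.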
# Key:
# [1] = Her2 expression decrease, cell viability multiplex – SKBR3 breast tumor cells, AlphaScreen, ATP viability, primary screen (AID 461;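 active means Her2 level under about 52% in both replicate screens, with viability over 70% of control, limit read from the data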;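 on Her2 level: lower value means less Her2 protein in the cells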;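 on viability: percent of carrier control wells set as 100% viability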); conditions: SKBR3 Her2 protein level, 18-24 h, measured here: SKBR3 viability, ATP luminescence, at 10 µM
# [2] = target: Receptor tyrosine-protein kinase erbB-2 (Homo sapiens) (UniProt P04626); experiment: as above; conditions: 18-24 h, at 10 µM, stronger effect = lower value
# [3] = reduced viability of SK-BR-3 breast cancer cells – cell-based, 24 h, human, pilot screen (AID 572); conditions: SK-BR-3 viability, CellTiter-Glo luminescence, at 10 µM, stronger effect = lower value;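 further: compound exposure lasted between 18 and 24 h rather than exactly 24 h; 100% = carrier-treated control wells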
# [4] = HUVEC growth inhibition – cell-based, human, primary screen (AID 575;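 active means viability at or below 30% in both replicate assays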;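 further: 100% = median of untreated cell wells with 0.1% DMSO on each plate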); conditions: HUVEC proliferation, CellTiter-Glo luminescence, 72 h; at 10 µM; stronger effect = lower value
# [5] = H69AR cell proliferation blockers – human, duplicate replicates, primary screen (AID 580;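 active means viability at or under a set limit in both replicates, limit being median viability minus 3 SD, cut at about 48% in these data, passing the limit was not always enough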;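 further: 100% = mean luminescence of untreated wells and 0% = no signal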); conditions: H69AR lung tumor cells viability, ATP luminescence, 72 h; at 10 µM; stronger effect = lower value
# [6] = MRP1 drug-resistance reversers in H69AR cells – cell-based, doxorubicin co-treatment, pilot screen (AID 601;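 active means viability loss from added drug above about 55%, and viability with drug at most 40%, in both replicates, limit read from the data, passing the limit was not always enough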); conditions: CellTiter-Glo, 72 h, at 10 µM; for differential viability (reversal): stronger effect = higher value
# [7] = yeast transport mutant growth inhibition pilot in 384-well plates, post-Golgi transport modulator project (AID 636; in the data active means inhibition above about 31%); conditions: absorbance 615 nm, about 18 h, stronger effect = higher value
# [8] = growth suppression of yeast trafficking mutant, preliminary HTS, modulators of trafficking downstream of Golgi apparatus project, 1536-format plate, OD 615 nm (AID 637; in the data active means inhibition above about 30%); conditions: yeast transport mutant growth, absorbance 615 nm, 18 h; stronger effect = higher value
# [9] = S. cerevisiae growth inhibition in permissive medium (OD615), pilot counter-assay for S. cerevisiae lifespan shortening project, permissive growth control (AID 705;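 active means growth inhibition above 25% in both replicates, a cutoff set 3 SD above the mean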); conditions: OD615, 24 h, at 10 µM, stronger effect = higher value
# [10] = S. cerevisiae growth inhibition in restrictive medium, OD615, pilot screen, restrictive growth control, yeast lifespan reduction project (AID 706;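 active means growth inhibition above a set limit, 3 SD over mean compound inhibition, in both replicates, cut at about 43% in these data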;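 further: modified DeaD lifespan yeast strain shifted to restrictive glucose medium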); conditions: OD615, 48 h, at 10 µM, stronger effect = higher value
# [11] = doxorubicin toxicity protection in MRP-1 cells – H69AR cells, CellTiter-Glo, duplicate, MRP-1 activator project, pilot screen (AID 807;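 active means viability increase at or above a cutoff of the median across tested compounds plus 3 SD, cut at about 8.5% in these data, passing the limit was not always enough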;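 further: compound pretreatment 18-22 h then 72 h combined with doxorubicin; 0% = doxorubicin alone and 100% = vehicle without doxorubicin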); conditions: H69AR viability with doxorubicin, CellTiter-Glo luminescence; at 10 µM; stronger effect = higher value
# [12] = viability of HCT116 without oncogenic beta-catenin – human colon tumor cells, pilot screen (AID 823;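 active means cell viability at or below a set limit in both duplicate runs, the limit being the all-compound median minus 4 SD, cut at about 23% in these data, passing the limit was not always enough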;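 further: 0% = wells killed by 20 µM Hyamine and 100% = untreated DMSO cell wells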); conditions: HCT116 beta-catenin knockout viability, CellTiter-Glo, 60 h; at 10 µM; stronger effect = lower value
# [13] = viability of PTEN-null HCT116 cells – cell-based, HCT116 clonal line, CellTiter-Glo, pilot screen (AID 824;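 active means viability at or below 27.92% in each of two runs, the all-compound median minus 4 SD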;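 further: 0% = 20 µM Hyamine control and 100% = vehicle cell control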); conditions: HCT116 PTEN-deleted viability, 60 h, at 10 µM, stronger effect = lower value
# [14] = RAM pathway blockade in budding yeast – dse1pr::URA3 reporter, 5-FOA selection, pilot screen (AID 869;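 active means inhibition over a set limit, the all-compound mean plus 3 SD, in both replicate runs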;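 further: 0% = DMSO wells with no growth and 100% = 10 µM 1-NA-PP1 with full growth; RAM network block rescues cells from 5-FOA so hits raise OD615 growth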); conditions: S. cerevisiae dse1pr::URA3 5-FOA growth, OD615, 2 d; at 10 µM; stronger effect = higher value; strain carries analog-sensitive mutant Cbk1 kinase
# [15] = RAM signaling pathway blockade in yeast – S. cerevisiae, Pdr1DBD-CYC8 efflux-inhibited sensitized strain, primary screen (AID 1298;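 active means RAM network inhibition above 8.4% in each of two replicates, 3 SD over the compound average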;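 further: 0% = DMSO untreated cells without growth and 100% = 10 µM 1-NA-PP1 full growth; higher means more yeast growth rescued from 5-FOA killing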); conditions: S. cerevisiae cbk1-as DSE1-URA3 strain, 5-FOA growth OD615, 2 d; at 50 µM; stronger effect = higher value
# [16] = H69AR cells + 2 uM doxorubicin, measured here: viability with 2 uM doxorubicin, stronger effect = lower value
# [17] = H69AR cells, compound alone cytotoxicity
# Chain of Receptor tyrosine-protein kinase erbB-2 (Homo sapiens) (P04626 whole entry, looked up): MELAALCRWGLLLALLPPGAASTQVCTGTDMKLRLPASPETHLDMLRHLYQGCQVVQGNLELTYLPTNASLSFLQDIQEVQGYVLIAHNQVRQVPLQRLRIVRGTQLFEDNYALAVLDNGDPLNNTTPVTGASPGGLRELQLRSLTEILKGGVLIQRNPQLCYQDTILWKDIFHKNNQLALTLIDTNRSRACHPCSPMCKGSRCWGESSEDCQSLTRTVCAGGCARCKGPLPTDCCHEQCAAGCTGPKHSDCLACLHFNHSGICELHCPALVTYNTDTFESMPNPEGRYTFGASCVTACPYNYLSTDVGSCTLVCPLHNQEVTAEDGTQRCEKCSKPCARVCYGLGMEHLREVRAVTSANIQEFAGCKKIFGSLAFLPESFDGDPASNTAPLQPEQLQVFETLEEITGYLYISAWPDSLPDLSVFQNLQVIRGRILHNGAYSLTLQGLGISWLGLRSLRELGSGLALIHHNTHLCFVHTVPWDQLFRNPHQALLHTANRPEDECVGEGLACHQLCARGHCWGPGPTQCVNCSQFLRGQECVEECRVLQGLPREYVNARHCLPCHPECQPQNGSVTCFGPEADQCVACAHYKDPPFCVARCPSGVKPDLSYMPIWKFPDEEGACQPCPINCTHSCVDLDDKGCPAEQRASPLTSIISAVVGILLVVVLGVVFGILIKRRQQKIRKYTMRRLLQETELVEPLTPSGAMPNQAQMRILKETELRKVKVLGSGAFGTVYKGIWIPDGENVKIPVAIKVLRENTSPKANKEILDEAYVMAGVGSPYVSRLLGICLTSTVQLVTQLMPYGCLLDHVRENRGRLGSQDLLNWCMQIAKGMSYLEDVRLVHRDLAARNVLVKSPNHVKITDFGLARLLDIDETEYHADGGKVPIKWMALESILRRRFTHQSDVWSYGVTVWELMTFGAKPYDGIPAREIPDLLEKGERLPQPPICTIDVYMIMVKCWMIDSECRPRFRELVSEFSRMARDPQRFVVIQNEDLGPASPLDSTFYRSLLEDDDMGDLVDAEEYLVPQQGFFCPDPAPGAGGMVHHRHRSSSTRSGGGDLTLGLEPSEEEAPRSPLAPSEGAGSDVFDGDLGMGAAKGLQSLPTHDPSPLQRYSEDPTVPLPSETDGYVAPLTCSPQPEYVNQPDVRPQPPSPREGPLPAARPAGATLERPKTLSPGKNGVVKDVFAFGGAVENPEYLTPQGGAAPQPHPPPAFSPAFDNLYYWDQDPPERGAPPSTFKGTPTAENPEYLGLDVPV
Structure (SMILES),viability [1],Her2 level [2],viability [3],viability [4],viability [5],differential viability (reversal) ([6]; H69AR cells + 2 uM doxorubicin),"viability [6, 16]","viability [6, 17]",inhibition [7],inhibition [8],growth inhibition [9],growth inhibition [10],viability increase [11],viability [12],viability [13],inhibition [14],RAM network inhibition [15]
O=C(COc1ccc2ccccc2c1)N1CCCC1,101%,88.5% (inactive),101% (inactive),85.3% (inactive),90% (inactive),8.64% (inactive),81.4%,90%,0.38% (inactive),-6% (inactive),-2.41% (inactive),-2.41% (inactive),-0.13% (inactive),96.2% (inactive),101% (inactive),0.745% (inactive),6.48% (inactive)
Cc1cc2ccccc2n1CCNC(=O)C1CC1,89.5%,81% (inactive),89.5% (inactive),89.8% (inactive),88.1% (inactive),-5.55% (inactive),93.6%,88.1%,-4.8% (inactive),4.67% (inactive),-2.51% (inactive),1.02% (inactive),-0.53% (inactive),98.3% (inactive),101% (inactive),0.66% (inactive),2.78% (inactive)
Cc1n[nH]c(C)c1N1C(=O)c2cccc3cc(Br)cc(c23)C1=O,74.5%,79% (inactive),74.5% (inactive),85.5% (inactive),81.1% (inactive),-1.29% (inactive),82.4%,81.1%,0.26% (inactive),-4% (inactive),-11.5% (inactive),-11.6% (inactive),-2.41% (inactive),107% (inactive),101% (inactive),3.01% (inactive),4.68% (inactive)
CCC(C)(C(=O)NC1CCCC1)N(Cc1cccs1)C(C)=O (stereo not given),120%,83.5% (inactive),120% (inactive),102% (inactive),96.9% (inactive),6.71% (inactive),90.2%,96.9%,-9.04% (inactive),5.08% (inactive),-17.6% (inactive),-23.3% (inactive),-0.17% (inactive),108% (inactive),96.3% (inactive),0.55% (inactive),4.23% (inactive)
CCOC(=O)c1sc2nc(NC(=O)C3CCCCC3)sc2c1C,95.5%,92.5% (inactive),95.5% (inactive),58.7% (inactive),76.9% (inactive),1.21% (inactive),75.7%,76.9%,-0.4% (inactive),-7.21% (inactive),-4.09% (inactive),-7.62% (inactive),-0.22% (inactive),89.1% (inactive),95.2% (inactive),3.21% (inactive),4.73% (inactive)
O=C(CN1CCN(Cc2ccccc2F)C1=O)NCc1cccnc1,94.5%,94.5% (inactive),94.5% (inactive),108% (inactive),107% (inactive),17% (inactive),90.4%,107%,-3.87% (inactive),-1.97% (inactive),2.81% (inactive),6.51% (inactive),-1.65% (inactive),100% (inactive),94.6% (inactive),0.605% (inactive),3.14% (inactive)
Cc1ccc(N=Cc2ccc[nH]2)c(O)c1,96%,88.5% (inactive),96% (inactive),76.8% (inactive),81.9% (inactive),-14.5% (inactive),96.4%,81.9%,-2.56% (inactive),0.5% (inactive),-20.2% (inactive),-5.83% (inactive),-4.28% (inactive),71.8% (inactive),88.4% (inactive),1.36% (inactive),0.26% (inactive)
O=C(NCc1ccccc1)C1CCN(S(=O)(=O)c2cccc3cccnc23)CC1,96.5%,104% (inactive),96.5% (inactive),99% (inactive),98.2% (inactive),2.76% (inactive),95.4%,98.2%,0.67% (inactive),-2.79% (inactive),0.255% (inactive),-4.87% (inactive),-2.29% (inactive),99.2% (inactive),96.3% (inactive),1.52% (inactive),-0.57% (inactive)
CCC(CC)C(=O)NCCc1cc2ccc(C)cc2[nH]c1=O,99%,95% (inactive),99% (inactive),85.2% (inactive),87.6% (inactive),-5.36% (inactive),92.9%,87.6%,-4.8% (inactive),4.67% (inactive),1.09% (inactive),0.345% (inactive),-2.76% (inactive),102% (inactive),97.4% (inactive),0.02% (inactive),4.75% (inactive)
CCOc1ccccc1C(=O)Nc1cc(=O)n(C)c(=O)n1C,89.5%,88.5% (inactive),89.5% (inactive),86.8% (inactive),88.1% (inactive),-1.81% (inactive),89.9%,88.1%,-5.47% (inactive),3.5% (inactive),-0.335% (inactive),2.84% (inactive),-0.06% (inactive),103% (inactive),100% (inactive),0.715% (inactive),-2.04% (inactive)
CC(Oc1ccc2oc(-c3ccccc3)c(C(=O)O)c2c1)C(=O)O (stereo not given),95.5%,77.5% (inactive),95.5% (inactive),103% (inactive),103% (inactive),6.43% (inactive),96.3%,103%,-4.86% (inactive),-6% (inactive),-7.27% (inactive),2.06% (inactive),-1.56% (inactive),99.3% (inactive),102% (inactive),1.73% (inactive),4.67% (inactive)
N#Cc1ccc(-c2csc(NC(=O)C3CC3)n2)cc1,95.5%,91% (inactive),95.5% (inactive),109% (inactive),91.9% (inactive),6.75% (inactive),85.1%,91.9%,-2.93% (inactive),0.16% (inactive),-18.1% (inactive),-2.02% (inactive),3.47% (inactive),103% (inactive),88.9% (inactive),2.53% (inactive),4.29% (inactive)
CCOc1ccccc1NC(=O)CSc1nnc(Cc2cccn2C)n1-c1ccc(F)cc1,92.5%,78.5% (inactive),92.5% (inactive),97.4% (inactive),79.9% (inactive),1.24% (inactive),78.6%,79.9%,-1.28% (inactive),-1.17% (inactive),5.28% (inactive),7.75% (inactive),-5.25% (inactive),75.5% (inactive),78.2% (inactive),1.11% (inactive),4.07% (inactive)
Cc1nc2ccccn2c1/C(O)=C1\C(=O)C(=O)N(CCCN(C)C)C1c1ccc(F)cc1 (stereo not given),89%,91% (inactive),89% (inactive),94.4% (inactive),90.8% (inactive),-13.7% (inactive),105%,90.8%,0.4% (inactive),3.11% (inactive),-6.91% (inactive),-14% (inactive),-2.7% (inactive),104% (inactive),88.1% (inactive),0.255% (inactive),-2.2% (inactive)
CCOC(=O)c1ccc2ncc(C(=O)OCC)c(NCCN(C)C)c2c1,84%,99.5% (inactive),84% (inactive),102% (inactive),91.8% (inactive),10.6% (inactive),81.2%,91.8%,-0.8% (inactive),1.83% (inactive),-4.69% (inactive),2.56% (inactive),-1.02% (inactive),95.8% (inactive),94.8% (inactive),2.64% (inactive),2.56% (inactive)
O=C(c1ccc(CNc2c(N3CCCC3)c(=O)c2=O)cc1)N1CCc2ccccc2C1,90.5%,100% (inactive),90.5% (inactive),104% (inactive),95.3% (inactive),2.69% (inactive),92.6%,95.3%,3.59% (inactive),6.67% (inactive),-4% (inactive),-0.375% (inactive),-0.78% (inactive),92.6% (inactive),91% (inactive),0.36% (inactive),0.72% (inactive)
CCOC(=O)c1nc2sc3c(c2c(=O)[nH]1)CCCC3,80.5%,100% (inactive),80.5% (inactive),93.8% (inactive),83.5% (inactive),-3.7% (inactive),87.2%,83.5%,-2.31% (inactive),-16% (inactive),10.2% (inactive),12.2% (inactive),-1.32% (inactive),107% (inactive),99.3% (inactive),2.02% (inactive),3.93% (inactive)
CCN(CC)C(=O)C1CCCc2c1[nH]c1ccc(Cl)cc21 (stereo not given),102%,91% (inactive),102% (inactive),67.1% (inactive),76.6% (inactive),5.98% (inactive),70.6%,76.6%,8.13% (inactive),44% (active),-16% (inactive),-4.67% (inactive),-4.93% (inactive),66.5% (inactive),60.8% (inactive),0.455% (inactive),1.57% (inactive)
CCOCCCNC(=O)Cn1cc2c(n1)CCCCC2,114%,104% (inactive),114% (inactive),109% (inactive),103% (inactive),6.04% (inactive),96.8%,103%,1.03% (inactive),2.67% (inactive),-3.18% (inactive),-3.17% (inactive),-0.62% (inactive),100% (inactive),99.9% (inactive),2.07% (inactive),3.72% (inactive)
Cc1ccc(N=Cc2ccc(O)cc2O)cc1F,112%,80% (inactive),112% (inactive),69.3% (inactive),81.9% (inactive),8.83% (inactive),73.1%,81.9%,-2.34% (inactive),6.39% (inactive),-10.6% (inactive),-25.5% (inactive),-4.99% (inactive),76% (inactive),77.8% (inactive),0.995% (inactive),0.31% (inactive)
